This is an account of results in the supplement of paper PMC10720658.

Each structure is given as a SMILES string. ± gives the standard deviation of the averaged measurements.

In the experiment the test system is AEK1 (Tb927.3.2440). Put plainly: percent reduction in TR-FRET probe signal relative to DMSO control; higher = stronger displacement of ATP-site probe (binding). The conditions noted are these: 1 µM; incubation time 1 h. On the technique in general: Time-resolved FRET reads energy transfer from a long-lived donor to a nearby acceptor.
With `CCCS(=O)(=O)Nc1ccc(F)c(C(=O)c2c[nH]c3ncc(-c4ccc(Cl)cc4)cc23)c1F` [Vemurafenib (PLX4032, RG7204)], the “percent reduction in TR-FRET probe signal” value (from here on “percent reduction”) came out at 4.16 ± 3%.
As for `CN([C@@H](Cc1ccc(OS(=O)(=O)c2cccc3cnccc23)cc1)C(=O)N1CCN(c2ccccc2)CC1)S(=O)(=O)c1cccc2cnccc12`, the figure is 0.31 ± 8.8%.
With `C=CC(=O)Nc1cc(Nc2nccc(-c3cn(C)c4ccccc34)n2)c(OC)cc1N(C)CCN(C)C` the figure was -8.86 ± 8.3%; with `Cc1cc(F)c(Nc2ncnc3cc(OCc4ccccc4)ccc23)cc1O.Cl`, 29.8 ± 17%.
Regarding `CN1CCN(c2nc(C3=C(c4c[nH]c5ccccc45)C(=O)NC3=O)c3ccccc3n2)CC1` [Sotrastaurin], the “percent reduction” value was -7.1 ± 1.4%.
With `CC(=O)Nc1nc(C)c(-c2ccc(Cl)c(S(=O)(=O)NCCO)c2)s1` the figure was -6.5 ± 15%; with `O=C1NC(=O)/C(=C\c2ccc(-c3ccc(F)cc3)o2)S1`, -0.187 ± 4.6%.
With `COc1ccc(COc2cc3oc(=O)c4cc(C(C)O)ccc4c3cc2OC)cc1` (stereo not drawn) [Palomid 529 (P529)] the figure was -5.44 ± 9.3%.
With `O=C(NOC[C@H](O)CO)c1ccc(F)c(F)c1Nc1ccc(I)cc1F` the figure was -3.89 ± 11%; with `COc1cccc(-n2c(=O)[nH]c3cc(Cl)n(-c4ccc(-c5cccc(OC)c5O)cc4)c3c2=O)c1`, -7.49 ± 2.1%; with `O=C(Nc1ccc(-c2ccnc(Nc3ccc(N4CCOCC4)cc3)n2)cc1)[C@@H]1CCCN1`, 6.52 ± 10%.
For the compound `O=C(/C=C/c1ccc2ccccc2n1)c1ccncc1`, the “percent reduction” value was -6.28 ± 6%.
As for `CS(=O)(=O)N1CCN(Cc2cc3nc(-c4cccc5[nH]ncc45)nc(N4CCOCC4)c3s2)CC1`, the figure is 4.23 ± 8.1%; as for `COc1c(C)c(C(=O)c2ccc(N)c(C(=O)[O][Na])c2)n2ccccc12`, 6.59 ± 7.5%; as for `CC(C)(C)NS(=O)(=O)c1cncc(-c2cc(F)c3nc(N)nn3c2)c1`, -7.77 ± 4.5%.
Turning to `CCCCCCCCCCCCc1ccc(S(=O)(=O)Nc2nncs2)cc1`, the “percent reduction” value was determined as 11.2 ± 4.2%.
With `COc1ccc(CNC(=O)Nc2ncc([N+](=O)[O-])s2)cc1` the figure was -3.27 ± 4.3%; with `Nc1nc(Nc2ccc(S(N)(=O)=O)cc2)nn1C(=O)c1c(F)cccc1F`, 27.8 ± 16%.
With `CCCNC(=O)c1cn2ncnc(Nc3cc(C(=O)NC4CC4)ccc3C)c2c1C` the figure was 10.5 ± 8.4%; with `COc1ccc(F)c(F)c1C(=O)c1cnc(NC2CCN(S(C)(=O)=O)CC2)nc1N`, 4.07 ± 8.4%.
With `C=CC(=O)N1CCCC(n2nc(-c3ccc(Oc4ccccc4)cc3)c3c(N)ncnc32)C1` (stereo not drawn) the figure was 4.46 ± 4.9%.
Consider `CC1(COc2ccc3c(c2)ncn3-c2ccc3cccc(N4CCC(N)CC4)c3n2)COC1`, for which the “percent reduction” value was determined as 18.8 ± 11%.
As for `C#Cc1cccc(Nc2ncnc3cc(OC)c(OCCCCCCC(=O)NO)cc23)c1`, the figure is -2.76 ± 13%.
As for `CO[C@@H](C)Cn1c(=O)n(C)c2cnc3ccc(-c4cncc(C(C)(C)O)c4)cc3c21`, the figure is 3.02 ± 4.9%; as for `C[C@@H](Oc1cc(-n2cnc3ccc(CN4CCN(C)CC4)cc32)sc1C(N)=O)c1ccccc1C(F)(F)F`, 2.7 ± 0.28%.
With `CNC(=O)c1c(F)cccc1Nc1nc(Nc2cc3c(cc2OC)CCN3C(=O)CN(C)C)nc2[nH]ccc12` the figure was -0.577 ± 11%; with `N#Cc1c(Oc2ccc(F)c(NC(=O)Cc3cccc(C(F)(F)F)c3)c2)ccc2nc(NC(=O)C3CC3)sc12`, 1.05 ± 9.1%.
Take `CCNc1nc(Nc2cc(F)c(C(=O)N3CCOCC3)cc2OC)ncc1C(F)(F)F`: the “percent reduction” value was 11.9 ± 11%.
With `NC(=O)c1ncn([C@@H]2O[C@H](CO)[C@@H](O)[C@H]2O)c1N` [AICAR (Acadesine)] the figure was -1.92 ± 11%; with `O=C1Nc2ccc(I)cc2/C1=C/c1cc(Br)c(O)c(Br)c1`, 8.22 ± 8.7%.
With `CC(C)(O)CNc1ncc(-c2ccnc(Nc3ccnc(Cl)c3)n2)c(CC2CC2)n1` the figure was 4.25 ± 12%.
With `CN1CC[C@H](c2c(O)cc(O)c3c(=O)cc(-c4ccccc4Cl)oc23)[C@H](O)C1` [Flavopiridol (Alvocidib)] the figure was -2.55 ± 4.6%.
For `C[C@]1(O)C[C@@H](c2nc(-c3ccc4ccc(-c5ccccc5)nc4c3)c3c(N)nccn32)C1` [OSI-906 (Linsitinib)], the “percent reduction” value is -6.09 ± 6%.
Take `FC(F)c1nc2ccccc2n1-c1nc(N2CCOCC2)nc(N2CCOCC2)n1`: the “percent reduction” value was -1.21 ± 9.1%.
As for `C#Cc1cccc(Nc2ncnc3cc(OCCOC)c(OCCO)cc23)c1.Cl`, the figure is -0.453 ± 12%; as for `COCC(=O)NC/C=C/c1ccc2ncnc(Nc3ccc(Oc4ccc(C)nc4)c(C)c3)c2c1`, 3.65 ± 5.5%.
As for `CNC(=O)c1cc(Oc2ccc(NC(=O)Nc3ccc(Cl)c(C(F)(F)F)c3)cc2)ccn1` [Sorafenib], the figure is 17.5 ± 6.7%.
As for `COCCOc1cnc2ccn([C@H](C)c3nnc4c(F)cc(-c5cnn(C)c5)cn34)c(=O)c2c1`, the figure is 5.44 ± 17%.
